Reference: PubChem BioAssay (NCI)
Compounds without any hit were thinned out: in the full panel of roughly 83,000, 20% have a hit.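 Cell lines were cultured in 96-well plates, exposed to a single compound concentration, and assessed for percent growth 48 hours later.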 Activity calls are given as the source filed them. How the source made its calls: active means growth percent below 10; inactive means the rest.

Tests used:
Assay in all cases: NCI-60 one-dose screen, 48 h (100 = growth as untreated, 0 = no growth, -100 = all killed)
Details in all cases: 10 µM unless noted
RPMI-8226 leukemia = test system: RPMI-8226 leukemia
OVCAR-8 ovarian = test system: OVCAR-8 ovarian
OVCAR-5 ovarian = test system: OVCAR-5 ovarian
OVCAR-4 ovarian = test system: OVCAR-4 ovarian
SK-OV-3 ovarian = test system: SK-OV-3 ovarian
IGROV1 ovarian = test system: IGROV1 ovarian
OVCAR-3 ovarian = test system: OVCAR-3 ovarian
HS 578T breast = test system: HS 578T breast
NCI/ADR-RES ovarian = test system: NCI/ADR-RES ovarian
T-47D breast = test system: T-47D breast
BT-549 breast = test system: BT-549 breast
MDA-MB-435 melanoma = test system: MDA-MB-435 melanoma
SW-620 colon = test system: SW-620 colon
MCF7 breast = test system: MCF7 breast
HCT-116 colon = test system: HCT-116 colon
HCC-2998 colon = test system: HCC-2998 colon
KM12 colon = test system: KM12 colon

Measured: growth

COc1cc(C2=NNC(c3ccc(N(C)C)cc3)C2)cc(OC)c1OC (centres undefined)
inactive: RPMI-8226 leukemia 16% | OVCAR-8 ovarian 24.7% | OVCAR-5 ovarian 30.4% | OVCAR-4 ovarian 52.2% | SK-OV-3 ovarian 19.5% | IGROV1 ovarian 35.4% | T-47D breast 45.8% | BT-549 breast 35.1% | MDA-MB-435 melanoma 19% | SW-620 colon 20% | MCF7 breast 20.2% | KM12 colon 14.4%
active: OVCAR-3 ovarian 5.84% | HS 578T breast -21.7% | NCI/ADR-RES ovarian -20.7% | HCT-116 colon 9.9% | HCC-2998 colon 7.82%

C=C1C(=O)O[C@H]2[C@H]1CCC(/C=N/c1ncc(Br)cc1N)=C\CC[C@@]1(C)O[C@@H]21
active: RPMI-8226 leukemia -24.1% | OVCAR-8 ovarian 4.39% | IGROV1 ovarian -1.81% | OVCAR-3 ovarian -58.3% | T-47D breast 5.65% | BT-549 breast 1.35% | SW-620 colon -62.7% | MCF7 breast -3.68% | HCT-116 colon -52.6%
inactive: OVCAR-5 ovarian 49.4% | OVCAR-4 ovarian 37% | SK-OV-3 ovarian 69.3% | HS 578T breast 32.4% | NCI/ADR-RES ovarian 58% | MDA-MB-435 melanoma 22.6% | HCC-2998 colon 62.2% | KM12 colon 53.9%

CN1C(=O)c2cc(Cl)nc3c(NC(=O)c4cccc(Cl)c4)c(Cl)c(NC(=O)c4cccc(Cl)c4)c1c23
inactive: RPMI-8226 leukemia 38.4% | OVCAR-5 ovarian 88.7% | SK-OV-3 ovarian 86.4% | NCI/ADR-RES ovarian 27.5% | T-47D breast 22.1% | MCF7 breast 18.1% | KM12 colon 64.3%
active: OVCAR-8 ovarian 2.78% | OVCAR-4 ovarian -22.7% | IGROV1 ovarian -66.2% | OVCAR-3 ovarian -52.7% | HS 578T breast -12.3% | BT-549 breast -8.59% | MDA-MB-435 melanoma 3.49% | SW-620 colon -58.3% | HCT-116 colon -56.2% | HCC-2998 colon 9.23%

CCCCCCCc1n(Cc2ccc3ccccc3c2)c2ccccc2[n+]1Cc1ccc2ccccc2c1
active: RPMI-8226 leukemia -53% | OVCAR-8 ovarian -69.8% | OVCAR-5 ovarian -83.7% | OVCAR-4 ovarian -62.5% | SK-OV-3 ovarian -91.7% | IGROV1 ovarian -67.5% | OVCAR-3 ovarian -86.7% | HS 578T breast -42.7% | NCI/ADR-RES ovarian -35% | T-47D breast -74.2% | BT-549 breast -86.6% | MDA-MB-435 melanoma -92.3% | SW-620 colon -80% | MCF7 breast -64.7% | HCT-116 colon -84.6% | HCC-2998 colon -61.2% | KM12 colon -74.9%

C#C[C@@]1(O)[C@@H](CO)O[C@@H](n2cc(Cl)c3c(N)ccnc32)[C@@H]1O
inactive: RPMI-8226 leukemia 39.9% | OVCAR-8 ovarian 26.9% | OVCAR-5 ovarian 111% | OVCAR-4 ovarian 79.9% | SK-OV-3 ovarian 95.4% | IGROV1 ovarian 88.3% | OVCAR-3 ovarian 47.6% | HS 578T breast 102% | NCI/ADR-RES ovarian 28.5% | T-47D breast 93.8% | BT-549 breast 89.9% | MDA-MB-435 melanoma 75.6% | SW-620 colon 54.8% | MCF7 breast 36.7% | HCC-2998 colon 85.4% | KM12 colon 69.9%
active: HCT-116 colon 4.67%

O=c1nc(-c2ccccc2)c2cc(-c3ccc(N4CCCC4)nc3)ccc2[nH]1
inactive: RPMI-8226 leukemia 71.6% | OVCAR-8 ovarian 89.2% | OVCAR-5 ovarian 98.7% | OVCAR-4 ovarian 85.3% | SK-OV-3 ovarian 80.6% | IGROV1 ovarian 66.1% | OVCAR-3 ovarian 44.7% | HS 578T breast 67.8% | NCI/ADR-RES ovarian 63.9% | T-47D breast 62.3% | BT-549 breast 64% | SW-620 colon 45.8% | MCF7 breast 35.4% | HCT-116 colon 45.7% | HCC-2998 colon 80.5% | KM12 colon 56.7%
active: MDA-MB-435 melanoma -1.96%

Nc1c(C(=O)Nc2ccccc2)sc2nc3c(cc12)CN(C(=O)OCc1ccccc1)CC3
active: MDA-MB-435 melanoma -8.75%
inactive: RPMI-8226 leukemia 53.1% | OVCAR-8 ovarian 68.9% | OVCAR-5 ovarian 91.7% | OVCAR-4 ovarian 75.4% | SK-OV-3 ovarian 43.7% | IGROV1 ovarian 56.4% | OVCAR-3 ovarian 16% | HS 578T breast 53.5% | NCI/ADR-RES ovarian 45.6% | T-47D breast 68.2% | BT-549 breast 52.1% | SW-620 colon 30.1% | MCF7 breast 21.1% | HCT-116 colon 28.7% | HCC-2998 colon 77.5% | KM12 colon 39.1%

Cc1cnc(SCc2ccc(Cl)cc2)[nH]c1=S
inactive: RPMI-8226 leukemia 101% | OVCAR-8 ovarian 101% | OVCAR-5 ovarian 97.5% | OVCAR-4 ovarian 92.3% | SK-OV-3 ovarian 108% | IGROV1 ovarian 103% | OVCAR-3 ovarian 94.1% | HS 578T breast 112% | NCI/ADR-RES ovarian 103% | T-47D breast 88% | BT-549 breast 108% | MDA-MB-435 melanoma 104% | SW-620 colon 111% | MCF7 breast 95.6% | HCT-116 colon 101% | HCC-2998 colon 108% | KM12 colon 96.3%

CCOC(=O)c1c(C)nc2c(c1N)/C(=C/c1cccs1)C(=O)N2c1ccc(OC)cc1
inactive: RPMI-8226 leukemia 74.5% | OVCAR-8 ovarian 20.5% | OVCAR-5 ovarian 102% | OVCAR-4 ovarian 13.9% | SK-OV-3 ovarian 36.6% | IGROV1 ovarian 45.7% | OVCAR-3 ovarian 32.3% | HS 578T breast 25% | NCI/ADR-RES ovarian 29% | T-47D breast 19% | BT-549 breast 45.9% | MDA-MB-435 melanoma 59.9% | SW-620 colon 67.6% | MCF7 breast 25% | HCT-116 colon 20.9% | HCC-2998 colon 80.7% | KM12 colon 70.2%

COC(=O)c1ccc(NC(=O)CSc2nc(-c3ccc(F)cc3)nc3ccccc23)cc1
active: OVCAR-4 ovarian -31.5%
inactive: RPMI-8226 leukemia 44.9% | OVCAR-8 ovarian 82.2% | OVCAR-5 ovarian 107% | SK-OV-3 ovarian 90.9% | IGROV1 ovarian 90.9% | OVCAR-3 ovarian 16.8% | HS 578T breast 82.8% | NCI/ADR-RES ovarian 88% | T-47D breast 67.7% | BT-549 breast 81.5% | MDA-MB-435 melanoma 68.1% | SW-620 colon 79.6% | MCF7 breast 61.1% | HCT-116 colon 49.8% | HCC-2998 colon 102% | KM12 colon 73.9%

O=C(N/N=C/C[C@@H]1[C@@H](/C=C/[C@@H](O)COc2cccc(Cl)c2)[C@H](O)C[C@@H]1O)c1ccncc1
inactive: RPMI-8226 leukemia 94.5% | OVCAR-8 ovarian 79.9% | OVCAR-5 ovarian 97.4% | OVCAR-4 ovarian 104% | SK-OV-3 ovarian 77% | IGROV1 ovarian 109% | OVCAR-3 ovarian 105% | HS 578T breast 92.5% | NCI/ADR-RES ovarian 102% | T-47D breast 90.8% | BT-549 breast 95.3% | MDA-MB-435 melanoma 99.8% | SW-620 colon 94.2% | MCF7 breast 99.1% | HCT-116 colon 92.7% | HCC-2998 colon 104% | KM12 colon 105%

COc1cc2c(cc1OC)C(Sc1ccc(Cl)cc1)c1c(nc(N)c(C#N)c1N)O2 (centres undefined)
inactive: OVCAR-5 ovarian 10.8% | SK-OV-3 ovarian 56.1% | HS 578T breast 30.8%
active: RPMI-8226 leukemia -24.2% | OVCAR-8 ovarian 1.28% | OVCAR-4 ovarian -14.8% | IGROV1 ovarian -25.5% | OVCAR-3 ovarian -69.6% | NCI/ADR-RES ovarian 1.5% | T-47D breast -3.7% | BT-549 breast 1.72% | MDA-MB-435 melanoma -43.8% | SW-620 colon -63.1% | MCF7 breast -52.2% | HCT-116 colon -70.6% | HCC-2998 colon -48.1% | KM12 colon -27.8%

CC(=O)OCC1SC(OC(C)=O)C(NC(=O)/C=C/CCl)C(OC(C)=O)C1OC(C)=O (centres undefined)
inactive: RPMI-8226 leukemia 95.2% | OVCAR-8 ovarian 98.2% | OVCAR-5 ovarian 148% | OVCAR-4 ovarian 101% | SK-OV-3 ovarian 86.4% | IGROV1 ovarian 105% | OVCAR-3 ovarian 102% | HS 578T breast 93.5% | NCI/ADR-RES ovarian 103% | T-47D breast 90.6% | BT-549 breast 105% | MDA-MB-435 melanoma 101% | SW-620 colon 107% | MCF7 breast 85.8% | HCT-116 colon 101% | HCC-2998 colon 104% | KM12 colon 102%

COc1ccc(-c2[nH]c3ccccc3c2C=C(C#N)C#N)cc1
inactive: OVCAR-8 ovarian 19.4% | OVCAR-5 ovarian 26.7% | OVCAR-4 ovarian 33.2% | SK-OV-3 ovarian 28.7% | IGROV1 ovarian 12.3% | HS 578T breast 16.4% | T-47D breast 51.5% | BT-549 breast 45.9% | SW-620 colon 20.5% | MCF7 breast 11.4%
active: RPMI-8226 leukemia -43.8% | OVCAR-3 ovarian -6.19% | NCI/ADR-RES ovarian -12% | MDA-MB-435 melanoma -34.6% | HCT-116 colon 4.01% | HCC-2998 colon -39.2% | KM12 colon 3.41%

O=C1NCc2ccc3c(-c4cccc(Cl)c4)c[nH]c3c21
active: OVCAR-3 ovarian -5.67% | NCI/ADR-RES ovarian 6.99% | MDA-MB-435 melanoma -26.2%
inactive: RPMI-8226 leukemia 25.8% | OVCAR-8 ovarian 25.4% | OVCAR-5 ovarian 39.7% | OVCAR-4 ovarian 53.6% | SK-OV-3 ovarian 10.9% | IGROV1 ovarian 32.2% | HS 578T breast 31.3% | T-47D breast 39% | BT-549 breast 58.5% | SW-620 colon 20.7% | MCF7 breast 17.5% | HCT-116 colon 14.2% | HCC-2998 colon 25.3% | KM12 colon 19.1%

Cc1ccc2nc3nc4ccc[nH]c4cc3c2c1
inactive: RPMI-8226 leukemia 49.3% | OVCAR-8 ovarian 99.7% | OVCAR-5 ovarian 90.9% | OVCAR-4 ovarian 65.8% | SK-OV-3 ovarian 89.2% | IGROV1 ovarian 68.2% | OVCAR-3 ovarian 77.6% | HS 578T breast 90.2% | NCI/ADR-RES ovarian 99.9% | T-47D breast 10.3% | BT-549 breast 93.2% | MDA-MB-435 melanoma 106% | SW-620 colon 108% | HCT-116 colon 97.1% | HCC-2998 colon 63.7% | KM12 colon 47.8%
active: MCF7 breast 2.23%

CC(C)(C)c1nc2c(s1)c1nc(N)ncc1c1ccc(NS(=O)(=O)c3c(F)cccc3F)c(F)c12
inactive: RPMI-8226 leukemia 68.9% | OVCAR-8 ovarian 61.1% | OVCAR-5 ovarian 104% | OVCAR-4 ovarian 60.7% | SK-OV-3 ovarian 13.7% | IGROV1 ovarian 38.5% | OVCAR-3 ovarian 80.7% | HS 578T breast 60.4% | NCI/ADR-RES ovarian 80.6% | T-47D breast 42.9% | BT-549 breast 77.4% | MDA-MB-435 melanoma 38.6% | SW-620 colon 110% | MCF7 breast 89.8% | HCT-116 colon 49.3% | HCC-2998 colon 82% | KM12 colon 35.5%
